This is a sample that favours compounds with a hit; in the whole collection about 0.65% have one here.
MRP reversal – reversal of MRP1-mediated doxorubicin resistance, primary screen, H69AR cells, doxorubicin co-treatment. H69AR cells + 2 uM doxorubicin, CellTiter-Glo, 72 h. hit rate 0.04% among 85,000. differential viability (reversal), % at 10 µM;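 active = viability drop by adding the cancer drug above about 55%, with treated viability meeting a 40% cutoff, limit read from the data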;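 note: viability without doxorubicin minus viability with 2 µM doxorubicin for each compound; larger differential means the compound sensitizes cells more to doxorubicin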
MRP1 act – H69AR viability gain despite doxorubicin, primary screen, MRP-1 activator project, H69AR cells, CellTiter-Glo; viability rescue; viability increase, % at 10 µM; hit rate 0.61% among 140,000;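 active = viability gain under doxorubicin at or above a set limit, the compound median plus 3 SD, cut at about 4.7% in these data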;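 note: MRP-1 overexpressing cells given doxorubicin 25 µM after compound pretreatment; 18-22 h compound pretreatment then 72 h with doxorubicin before readout; 0% = doxorubicin-only wells and 100% = vehicle-treated cells without doxorubicin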
* marks the source's active call; other numbers are inactive results.

SMILES | MRP reversal | MRP1 act
CC1CCCN(c2nc3c(c(=O)[nH]c(=O)n3C)n2CCCc2ccccc2)C1 (stereo not drawn) | -6.8 | -5.0
Cc1ccccc1C(=O)c1cccn1CC(=O)NCc1ccc2c(c1)OCO2 | -3.2 | -0.5
Cc1cc(C)n2nc(C(=O)Nc3nnc(C4CC4)s3)nc2n1 | 7.6 | 5.2*
Cc1nc2cccc(C)n2c(=O)c1Cl | 1.2 | -2.5
CC12CCC(C(=O)N(CSC(=S)N/N=C\c3ccccc3)C1=O)C2(C)C (stereo not drawn) | -12.6 | 4.8*

Screening data from PubChem.
